Compound activity as filed in PubChem BioAssay.
RORg inh: qHTS for inhibitors of ROR gamma transcriptional activity | Nuclear receptor ROR-gamma (Mus musculus), P51450 | Potency, µM (highest dose often 53.6 µM), for the others: at the top dose activity change, negative = inhibition, usual class: inhibitors | 310,000 compounds, 5.4% hits | AID 2551, 2010 | Drosophila S2 Gal4-RORgamma UAS-luciferase reporter, 20 h; note: potency is the fitted concentration of half-maximal effect; nearly all actives have a fitted effect of over 60% in size
Target sequence (P51450 whole entry, looked up, the tested form may be a part): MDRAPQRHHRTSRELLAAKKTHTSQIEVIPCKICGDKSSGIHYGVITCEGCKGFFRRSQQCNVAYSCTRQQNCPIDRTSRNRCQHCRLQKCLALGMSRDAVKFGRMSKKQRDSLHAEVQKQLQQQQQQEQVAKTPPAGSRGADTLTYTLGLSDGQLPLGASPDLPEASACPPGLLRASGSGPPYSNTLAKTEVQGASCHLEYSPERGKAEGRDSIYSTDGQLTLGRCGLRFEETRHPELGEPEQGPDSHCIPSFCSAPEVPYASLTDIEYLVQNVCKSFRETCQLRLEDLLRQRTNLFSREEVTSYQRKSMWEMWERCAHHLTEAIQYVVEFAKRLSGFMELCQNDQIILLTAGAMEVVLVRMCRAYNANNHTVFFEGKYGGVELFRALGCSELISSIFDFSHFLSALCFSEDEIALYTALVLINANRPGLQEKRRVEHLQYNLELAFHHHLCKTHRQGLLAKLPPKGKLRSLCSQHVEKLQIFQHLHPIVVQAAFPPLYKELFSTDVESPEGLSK
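Drosophila Schneider cells stably carrying a metallothionein-driven Gal4 DBD–ROR gamma fusion and a UAS-Photinus luciferase reporter were exposed to compound for 1 hr, then induced with copper sulfate (700 uM final) for 20 hr at ambient temperature before luminescence reading.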
IL-1B inflam inh: qHTS for Inhibitors of Inflammasome Signaling: IL-1-beta AlphaLISA Primary Screen; AID 743279, 2014; 360,000 compounds, 4.7% hits; activity change, % at 57.5 µM; THP-1 LPS/ATP IL-1B secretion, AlphaLISA, 16 h; active compounds read low; in the data active = activity change below about -50%; inconclusive = mostly about -30% to -49%
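THP-1 cells pretreated 1 hr with compounds (up to 57.5 uM final), then stimulated with LPS (250 ng/mL final) plus ATP (1.25 mM final); secreted IL-1B measured by AlphaLISA after 16 hr, decreased signal indicating inhibition.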
LDHA inh: qHTS assay for inhibitors of human lactate dehydrogenase; L-lactate dehydrogenase A chain (Homo sapiens), P00338; purified LDHA, NADH/diaphorase-resazurin fluorescence; active compounds read low; activity change, % (values are at about 110 or 230 µM); 480,000 compounds, 0.15% hits; AID 1347041, 2019; in the data active = activity change below about -30%; inconclusive = mostly about -25% to -30%;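 note: plate controls were DMSO wells for no effect and wells without enzyme for full effect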
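Human LDH5 at 2 nM final in Tris HCl pH 7.4 with 0.06 mM NADH and 0.2 mM pyruvate, reacted 5 minutes at room temperature. Remaining NADH coupled via diaphorase/resazurin; resorufin fluorescence read at 0 and 20 minutes, normalized to enzyme-free and DMSO wells.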
DT40 TDP1 CPT: qHTS for Inhibitors of human tyrosyl-DNA phosphodiesterase 1 (TDP1): qHTS in cells in presence of CPT. chicken DT40 Tdp1-/-;hTDP1 cells + 20 nM CPT, ATP luminescence, 48 h. Potency, µM (highest dose often 46.2 µM), inactives show at the top dose activity change, negative = growth inhibition, most hits filed as inhibitors. 420,000 compounds, 12% hits. AID 686979, 2013; note: potency is the fitted concentration of half-maximal effect; nearly all actives have a fitted effect of over 55% in size
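Chicken DT40 Tdp1-/- cells stably complemented with human TDP1 were seeded at 400 cells/well in medium containing 20 nM camptothecin, exposed to pin-transferred compounds, and grown at 37 °C for at least 48 hr. Viability was read as ATP luminescence.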
TDP1 cell noCPT: qHTS for Inhibitors of human tyrosyl-DNA phosphodiesterase 1 (TDP1): qHTS in cells in absence of CPT; Potency, µM (doses to about 46.2 µM), without a hit: top-dose activity change, negative = growth inhibition, hits mostly inhibitors; 420,000 compounds, 15% hits; DT40 Tdp1-/- hTDP1 cells, no CPT, ATP luminescence, 48 h; AID 686978, 2013; note: potency is the fitted concentration of half-maximal effect; nearly all actives have a fitted effect of over 55% in size
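Seeded 400 DT40-hTDP1 cells/well (vehicle DMSO, no 20 nM CPT); pinned compounds; ≥48 hr at 37 °C; CellTiter-Glo luminescence as viability measure.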
VP16 counter: VP16 counterscreen qHTS for inhibitors of ROR gamma transcriptional activity | Drosophila S2 Gal4-VP16 UAS-luciferase, luminescence, 20 h | 310,000 compounds, 3.5% hits | Potency, µM (highest dose often 53.6 µM), inactives show at the highest dose activity, negative = inhibition, usual class: inhibitors | AID 2546, 2010;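 note: Gal4-VP16 expression switched on by copper sulfate through the metallothionein promoter; potency is the fitted concentration of half-maximal effect; nearly all actives have a fitted effect of over 50% in size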
* = called active by the depositor; ? = inconclusive; · = no result shown; ! = repeats disagree; [ ] = dose if it differs, or a comment. The list is not random: actives were taken first. Their share in the collection is about 18%. Unless noted, calls come from the whole dose curve; as a rule, active = well fitted curve in the direction sought with a large enough effect; inconclusive = small, poorly fitted or top-dose-only effect, or another doubt; inactive = no such curve, though single readings can be large; an effect the other way counts as inactive or inconclusive. Unless noted, % is set by controls: 0 for no effect and ±100 for the full control effect.

SMILES	RORg inh	IL-1B inflam inh	LDHA inh	DT40 TDP1 CPT	TDP1 cell noCPT	VP16 counter
Cc1cc(C)c(S(=O)(=O)Nc2ccc3oc4c(c3c2)CCCC4)cc1C	·	·	-3	16µM*	?	·
OC(CNCCc1ccc(Cl)cc1)COc1cc(Cl)ccc1Cl (stereo not given)	-18%	-18	-1	16µM*	?	-24%
CCc1c(C)sc(NC(=O)CCC(=O)O)c1C(=O)NC1CC1	·	·	-5	·	·	·
CCN1CCc2c(sc(-n3cccc3)c2CNC(=O)NCc2ccc(C)cc2)C1	·	·	4	·	·	·
CC(C)(C)C1CCN2CCC[C@](c3ccccc3)(C1)[C@@]21CO1 (stereo not given in full)	·	?	-2	?	?	·
O=C(CSc1ncnc2nc[nH]c12)NCc1ccccc1Cl	·	·	-8	·	·	·
COc1ccc(NS(=O)(=O)c2cccc(NC(=O)c3ccccn3)c2)cc1	?	-6	-1	21µM*	?	?
Cc1ccc2oc(=O)cc(CN3CCN(c4ccccn4)CC3)c2c1	·	·	0	·	·	·
Cc1onc(-c2ccccc2Cl)c1C(=O)Nc1cccc2cccnc12	-28%[10 µM]	-20	3	9.2µM*	4.1µM*	3%
CCc1nc2c(OCc3ccc(Cl)cc3)cccn2c1N(C)C(=O)c1ccc(C)cc1	·	?	3	18µM*	18µM*	·
Cc1cc(C(=O)CSc2ccc(Cl)cc2)c(C)[nH]1	·	·	-6	·	·	·
COc1ccc(/C=N/OCC(=O)OCC(=O)N(C)c2ccccc2)cc1	·	9	-2	-1%	2%	·
CCOC(=O)N1CCN([C@H]2CS(=O)(=O)C[C@@H]2S(=O)(=O)c2ccc(C)cc2)CC1	·	·	8	·	·	·
Cc1c(/C=N/NC(=O)c2cccs2)c2ccccc2n1Cc1ccccc1Cl	-11%	28	-1	16µM*	21µM*	-16%
O=C(CC1(O)C(=O)N(CCc2ccccc2)c2ccc(Br)cc21)c1ccc(F)cc1 (stereo not given)	·	·	5	?	16µM*	·
CSCCC(/C(O)=C(\C#N)c1nc2ccccc2[nH]1)N1C(=O)c2ccccc2C1=O (stereo not given)	11µM*	-12	-7	-27%	?	18µM*
O=C(NCc1ccccc1Cl)c1cccc2c1-c1ccccc1C2=O	·	·	-7	·	·	·
Cc1ccc(S(=O)(=O)CC(=O)c2cccc(Cl)c2)cc1	·	·	-3	·	·	·
O=C(O)CCc1c(O)ccc2ccccc12	·	·	18	·	·	·
CCCCn1c(N)c(N(CCOC)C(=O)COC(=O)COc2cc(C)c(Cl)cc2C(C)C)c(=O)[nH]c1=O	·	-98*	1	12%	-14%	·
O=C(O)c1cc(C(=O)O)cc(N2C(=O)CSC2=S)c1	1%	0	3	4%	25%	-8%
Cc1cc(/C=C2\SC(=S)NC2=O)c(C)n1-c1ccccc1	10µM*	26	-5	-7%	?	?
COc1cccc(Cn2nnc(C(=O)Nc3cc(C)ccc3OC)c2N)c1	-16%	-4	-6	26µM*	-26%	0%
CCC(CO)NC(=O)c1nc(Cc2c[nH]c3ccccc23)no1 (stereo not given)	·	·	-1	·	·	·
CCCC[C@@H]1CNCCN1CCc1cc(C(F)(F)F)cc(C(F)(F)F)c1	·	-61*	2	?	21µM*	·
SMILES	RORg inh	IL-1B inflam inh	LDHA inh	DT40 TDP1 CPT	TDP1 cell noCPT	VP16 counter
COc1ccc(Nc2cc(C(=O)NCC(OC)OC)c3ccccc3n2)cc1	·	·	-6	·	·	·
Cc1cc(C)nc(/N=C(\N)Nc2ccc(SC(F)F)cc2)n1	45%	0	-3	13µM*	12µM*	?
Brc1cccc[n+]1CCCC[n+]1ccccc1Br	·	·	-62*	8.9µM*	16µM*	·
O=c1c(Cl)c(Cl)cnn1Cc1ccc(F)cc1	?	-99*	-3	-112%	13µM*	?
Cc1ccsc1CN(C(=O)c1ccc(OCC(C)C)cc1)C1CCS(=O)(=O)C1 (stereo not given)	·	·	-1	?	15µM*	·
COc1ccc(C)cc1NC(=O)Cn1c(=O)ccc2cc(S(=O)(=O)N3CCCC3)ccc21	·	·	-3	21µM*	21µM*	·
COCCCNC(=O)c1oc2c(c1C)-c1nn(Cc3ccccc3Cl)cc1CC2	·	·	27	?	18µM*	·
CC(NC(=O)c1ccc[n+]([O-])c1)c1cccc(C(F)(F)F)c1 (stereo not given)	·	·	-2	·	·	·
COCCNc1nc2cc(-c3ccccc3C)sc2c(=O)n1C	·	39	0	18µM*	?	·
CC(CS(=O)(=O)c1ccc2c(c1)NC(=O)CS2)C(=O)N1CCN(c2cccc(Cl)c2)CC1 (stereo not given)	43%	-25	-11	18µM*	?	-3%
CCOC(=O)C1=CCN(S(=O)(=O)c2ccc(Br)cc2)C1c1ccccc1 (stereo not given)	·	4	-5	-26%	?	·
COC(=O)c1sc(NC(=O)COc2c(C)cc(C)cc2C)nc1C	·	·	0	·	·	·
CCOC(=O)c1c(Oc2ccc(C(=O)OC)cc2)nnc(-c2ccccc2)c1-c1ccccc1	·	·	-5	16µM*	23µM*	·
Cc1ccc(-c2noc(COC(=O)Cc3n[nH]c(=O)c4ccccc34)n2)cc1	·	·	3	·	·	·
CC(Cc1c[nH]c2ccccc12)NC(=O)C1CCN(c2nc(Cl)nc3nc[nH]c23)CC1 (stereo not given)	·	·	6	·	·	·
O=C(CCCn1c(=O)[nH]c2ccsc2c1=O)NC1CCCCC1	1%	-7	-2	-8%	-3%	3%
Cn1c(N2CCOCC2)c(/C=N/OC(=O)c2cccnc2Cl)c2ccccc21	-7%	52	-4	?	?	0%[10 µM]
COc1ccc(NS(=O)(=O)c2ccc(NS(=O)(=O)c3ccc4c(c3)OCCO4)cc2)cc1	·	·	-2	?	?	·
COc1cc(Nc2nc(SCc3ccccc3F)nc3ccccc23)cc(OC)c1	·	·	9	?	18µM*	·
Cc1cccc2c1-c1sc(C(=O)N3CCN(c4ccccc4)CC3)cc1CO2	·	·	1	8.2µM*	16µM*	·
Oc1ccc(CNc2cccc(F)c2)c2cccnc12	·	·	36	·	·	·
c1cc(CNC2CC2)ccn1	·	·	0	·	·	·
CCc1ccc(CNc2nc3nc(CC)cc(=O)n3[nH]2)cc1	·	·	9	·	·	·
